Counter-ions that a name gives are not always drawn.
What follows are molecules tested on Drosophila S2 cl14 SmoIP sensor cells (assay: normalized SmoIP GFP fluorescence (untreated unstimulated = 0%, untreated Hh-stimulated = 100%); higher = more Smo activation sensor fluorescence). Conditions: stimulation: Hh conditioned medium (+Hh); compound concentration: 2 uM; 24 h.
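Also: flow cytometry read-out as median GFP intensity of gated cells, compounds added 30 min before Hh-conditioned or mock medium, mock-treated cells serving as unstimulated baseline.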

Point of comparison: `Cc1cc2c(F)c(Oc3ncnn4cc(OC[C@@H](C)OC(=O)[C@H](C)N)c(C)c34)ccc2[nH]1` [Brivanib-alaninate], “normalized SmoIP GFP fluorescence” value 117%. Against it:
- C[C@@H](c1ncncc1F)[C@](O)(Cn1cncn1)c1ccc(F)cc1F [Voriconazole] — lower, 101%
- CC(C)NCC(O)COc1cccc2ccccc12 (stereo not given) [propranolol-hcl] — lower, 111%
- COc1cc(NC(=O)c2ccccn2)ccc1Cl — lower, 105%
- Cc1ccc(C(=O)Nc2cccc(C(F)(F)F)c2)cc1Nc1nc(-c2cccnc2)nc2c1cnn2C — higher, 140%
- CN1CCC[C@@H]1Cc1c[nH]c2ccc(CCS(=O)(=O)c3ccccc3)cc12 [eletriptan-hydrobromide] — lower, 106%
- Cc1cc(CN2CCN(c3c(Br)cnc4nc(-c5ccc(N6CCN(C)CC6)cc5)[nH]c34)CC2)no1 — higher, 123%
- CC(=O)N[C@@H](CS)C(=O)O [Acetylcysteine] — lower, 111%
- O=C(NCCS(=O)(=O)c1ccc(C(F)(F)F)cn1)c1ccc(Cl)cc1 — higher, 120%
- CCOC(=O)c1ccc(NC2CCCCC2)c(N)c1 [ferrostatin-1-fer-1] — lower, 116%
- COc1cc(OC)c(NC(=O)Nc2cc(C)on2)cc1Cl — lower, 114%
- c1ccc2c(Oc3nc(Nc4ccc(N5CCOCC5)cc4)c4ncn(C5CCCCC5)c4n3)cccc2c1 [purmorphamine] — lower, 107%
- Cn1nnc2c(C(N)=O)ncn2c1=O [Methazolastone] — lower, 110%
- C[C@@]1(C(=O)Nc2ccc(F)nc2)CCCN1c1nc(Nc2cc(C3CC3)n[nH]2)c2cccn2n1 — higher, 230%
- CNC(=O)c1ccc2cc([C@@]3(O)CCn4cncc43)ccc2c1 — lower, 104%

— the supplement of paper PMC5662767
